Consider six compounds from PubChem BioAssay (NCI).

Test [1] in a line: NCI Yeast Anticancer Drug Screen. Data for the rad50 strain (AID 155).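 Also: 0% = growth of vehicle-only cultures of the same strain.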 The conditions noted are these: S. cerevisiae rad50 strain growth inhibition, stronger effect = higher value. In short, it runs like this:
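Genetically altered yeast (DNA repair pathway); compound treatment; growth inhibition vs vehicle ctrl.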

A short description of test [2]: NCI Yeast Anticancer Drug Screen. Data for the mec2-1 strain (AID 157). The note with it: S. cerevisiae mec2-1 strain, stronger effect = higher value. Summed up: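 Test agents were screened against the mec2-1 yeast strain, with defined DNA repair or cell cycle alteration. Growth was scored as inhibition against vehicle-only controls.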
Test [3] can be described thus: NCI Yeast Anticancer Drug Screen. Data for the sgs1 mgt1 strain (AID 161).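 Also: 0% = growth of cultures given vehicle only.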 The note with it: S. cerevisiae sgs1 mgt1 strain, stronger effect = higher value. Summed up: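 Genetically altered yeast, compound exposure, growth inhibition relative to vehicle.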
The nature of test [4]: NCI Yeast Anticancer Drug Screen. Data for the cln2 rad14 strain (AID 165).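 Also: 0% = growth equal to vehicle treated cultures.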 The conditions noted are these: S. cerevisiae cln2 rad14 strain, stronger effect = higher value. In short, it runs like this:
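Growth of compound-exposed yeast (cln2 rad14 genotype) measured and expressed as inhibition relative to vehicle.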

Test [5] can be described thus: NCI Yeast Anticancer Drug Screen. Data for the bub3 strain (AID 167). The conditions noted are these: S. cerevisiae bub3 mutant strain, stronger effect = higher value. Summed up: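 Yeast carrying a defined mutation is treated with each compound, and growth is compared with that of vehicle-exposed cells to give inhibition.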
Test [6] can be described thus: NCI Yeast Anticancer Drug Screen. Data for the mlh1 rad18 strain (AID 175). The note with it: S. cerevisiae mlh1 rad18 strain growth inhibition, stronger effect = higher value. Summed up:
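In this whole-cell yeast screen, a strain with altered DNA damage repair is challenged with compound, and its growth is measured against matched vehicle-treated controls.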

Where [7] appears, read: at 5.0 µM (retest, dose inferred, filed as 0.5).
The mark [8] stands for this setting: at 50.0 µM (retest, dose inferred, filed as 5.0).

About 79,000 compounds went through this panel and 15% of them were active in at least one assay; those are over-represented in the sample as a whole. Values without a mark were called inactive. Active and inactive are the calls of the source. Rule as the data show it: active = growth inhibition above about 70%; inactive = the rest.

For the compound `COc1ccccc1C1c2cc3c(cc2OC2(OC)COC(=O)C12)OCO3` (stereo not drawn), the growth inhibition in test [1] (setting [7]) was 24%; in test [1] (setting [8]), 58%; in test [1] (at 50.0 µM), 9.85%; in test [2] (setting [7]), 22%; in test [2] (setting [8]), 42%; in test [2] (at 50.0 µM) it was 0%. In addition, the growth inhibition was 11% in test [3] (setting [7]); 42% in test [3] (setting [8]); 1.95% in test [3] (at 50.0 µM); 20% in test [4] (setting [7]); 35% in test [4] (setting [8]); 17% in test [4] (at 50.0 µM). The growth inhibition is 32% in test [5] (setting [7]); 54% in test [5] (setting [8]); 17.2% in test [5] (at 50.0 µM); 23% in test [6] (setting [7]); 69% in test [6] (setting [8]); 22% in test [6] (at 50.0 µM).
As to `CC(C)c1cc(O)c2c(c1O)C1CC3C(C)(C)CCC[C@]23C(=O)O1` (stereo partly drawn), the growth inhibition in test [1] (setting [7]) was 1%; in test [1] (setting [8]), 49%; in test [1] (at 50.0 µM), 92.5% (active); in test [2] (setting [7]), 9%; in test [2] (setting [8]), 82% (active); in test [2] (at 50.0 µM), 95% (active). The growth inhibition was -5% in test [3] (setting [7]); 76% (active) in test [3] (setting [8]); 92% (active) in test [3] (at 50.0 µM); 4% in test [4] (setting [7]); 61% in test [4] (setting [8]); 88.2% (active) in test [4] (at 50.0 µM). Further, the growth inhibition was 1% in test [5] (setting [7]); 64% in test [5] (setting [8]); 94.7% (active) in test [5] (at 50.0 µM); 3% in test [6] (setting [7]); 68% in test [6] (setting [8]); 96.2% (active) in test [6] (at 50.0 µM).
With `CCCCCCCCCc1ccc(O)c(Cl)c1`, the growth inhibition in test [1] (setting [7]) is -28%; in test [1] (setting [8]) it was 94% (active); in test [1] (at 50.0 µM), 99.7% (active); in test [2] (setting [7]), -3%; in test [2] (setting [8]) it was 90% (active); in test [2] (at 50.0 µM), 99.8% (active). Further, the growth inhibition in test [3] (setting [7]) is -2%; in test [3] (setting [8]) it was 99% (active); in test [3] (at 50.0 µM) it was 99.2% (active); in test [4] (setting [7]) it was -12%; in test [4] (setting [8]) it was 97% (active); in test [4] (at 50.0 µM) it was 99.5% (active). Moreover, the growth inhibition was -1% in test [5] (setting [7]); 86% (active) in test [5] (setting [8]); 99.4% (active) in test [5] (at 50.0 µM); -9% in test [6] (setting [7]); 99% (active) in test [6] (setting [8]); 99.5% (active) in test [6] (at 50.0 µM).
Regarding `O=C(c1ccc(Cl)cc1)c1ccc([N+](=O)[O-])cc1`, the growth inhibition is 13% in test [1] (setting [7]); -4% in test [1] (setting [8]); 5.35% in test [1] (at 50.0 µM); -4% in test [2] (setting [7]); 1% in test [2] (setting [8]); -16.4% in test [2] (at 50.0 µM). For the same compound, the growth inhibition is 4% in test [3] (setting [7]); -14% in test [3] (setting [8]); 4.6% in test [3] (at 50.0 µM); -3% in test [4] (setting [7]); 1% in test [4] (setting [8]); -2.2% in test [4] (at 50.0 µM). The growth inhibition in test [5] (setting [7]) is 3%; in test [5] (setting [8]), 31%; in test [5] (at 50.0 µM), 74.5% (active); in test [6] (setting [7]) it was -3%; in test [6] (setting [8]) it was 7%; in test [6] (at 50.0 µM), 8.05%.
On to `CCC(c1ccc(Cl)cc1)C(C#N)c1ccccc1` (stereo not drawn), for which the growth inhibition is 6% in test [1] (setting [7]); 40% in test [1] (setting [8]); 76.7% (active) in test [1] (at 50.0 µM); 7% in test [2] (setting [7]); 34% in test [2] (setting [8]); 49.2% in test [2] (at 50.0 µM). Also, the growth inhibition in test [3] (setting [7]) is 3%; in test [3] (setting [8]), 53%; in test [3] (at 50.0 µM), 69.4%; in test [4] (setting [7]), 2%; in test [4] (setting [8]), 3%; in test [4] (at 50.0 µM), -0.6%. Moreover, the growth inhibition in test [5] (setting [7]) was 1%; in test [5] (setting [8]), 3%; in test [5] (at 50.0 µM), 40.4%; in test [6] (setting [7]), 7%; in test [6] (setting [8]), 30%; in test [6] (at 50.0 µM) it was 59%.
Turning to `CS/C(C#N)=C(\C#N)SC`, the growth inhibition is 10% in test [1] (setting [7]); 78% (active) in test [1] (setting [8]); 79.2% (active) in test [1] (at 50.0 µM); 3% in test [2] (setting [7]); 27% in test [2] (setting [8]); 16.3% in test [2] (at 50.0 µM). The growth inhibition in test [3] (setting [7]) was 2%; in test [3] (setting [8]), 23%; in test [3] (at 50.0 µM), 67.6%; in test [4] (setting [7]), 3%; in test [4] (setting [8]), 12%; in test [4] (at 50.0 µM), 23.6%. Besides, the growth inhibition in test [5] (setting [7]) is 2%; in test [5] (setting [8]), 59%; in test [5] (at 50.0 µM) it was 53.1%; in test [6] (setting [7]), 7%; in test [6] (setting [8]), 35%; in test [6] (at 50.0 µM), 43.5%.
